# HTR5A inv ag – HTR5A inverse agonists in luminescence cell assay, primary screen, counter-screen for OPRM1-OPRD1 heterodimer inverse agonist project, full-deck HTS; hit rate 0.083% among 340,000; inhibition, % at 9.3 µM; HTR5A cell line, inverse agonism; in the data active = inhibition mostly above about 23%, no sharp cut-off; inactive = mostly below about 18%
# Target sequence (P47898 whole entry, looked up): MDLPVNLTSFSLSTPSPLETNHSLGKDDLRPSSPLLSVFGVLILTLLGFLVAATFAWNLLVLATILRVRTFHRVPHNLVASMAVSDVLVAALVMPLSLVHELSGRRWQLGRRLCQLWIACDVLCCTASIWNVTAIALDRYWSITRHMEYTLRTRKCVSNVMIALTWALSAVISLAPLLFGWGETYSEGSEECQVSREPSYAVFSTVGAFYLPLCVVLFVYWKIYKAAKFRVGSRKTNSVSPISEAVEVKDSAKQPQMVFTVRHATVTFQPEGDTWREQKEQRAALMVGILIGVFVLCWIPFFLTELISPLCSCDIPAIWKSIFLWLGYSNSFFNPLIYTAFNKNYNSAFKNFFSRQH
# HTR5A ag – HTR5A agonists in luminescence cell assay, primary screen, counter-screen for OPRM1-OPRD1 heterodimer agonist project, full-deck HTS; cell-based; activation, % at 9.3 µM; hit rate 0.61% among 340,000; in the data active = activation mostly above about 9.5%, no sharp cut-off; inactive = mostly below about 7.6%
# MOR-DOR ag – agonists of OPRM1-OPRD1 heterodimerization, primary screen, cell-based, luminescence. Mu-type opioid receptor (Homo sapiens) + Delta-type opioid receptor (Homo sapiens), …. cells. activation, % at 9.3 µM. hit rate 0.3% among 340,000. AID 504326, 2011; in the data active = activation above about 18%
# MOR-DOR inv ag-1 – inverse agonists of MOR-DOR heterodimerization, primary screen, cell-based, luminescence; cell-based MOR-DOR heterodimer luminescence, inverse agonism; hit rate 0.21% among 340,000; inhibition, % at 9.3 µM; AID 504357, 2011; in the data active = inhibition above about 22%, passing the limit was not always enough
# MOR-DOR inv ag-2 – inverse agonists of MOR-DOR heterodimerization, counter-screen for HTR5A inverse agonist project, cell-based, luminescence; 190 tested, under 10 active; inhibition, % at 9.3 µM; U2OS counter-screen cells, complementation luminescence; shares compounds with HTR5A inv ag
# HTR5A inv confrm – HTR5A inverse agonists, retest of hits, confirmation, cell-based, luminescence. shares compounds with HTR5A inv ag. HTR5A-expressing cells, inverse agonism. inhibition, % at 9.3 µM. 190 tested, under 10 active
# Numbers stand for hits; i = inactive; nt = not tested or not shown. Most compounds without a hit are left out; they make up all but 1.1% or so of the library. Unless noted, no rule for the calls is given here.
SMILES,HTR5A inv ag,HTR5A ag,MOR-DOR ag,MOR-DOR inv ag-1,MOR-DOR inv ag-2,HTR5A inv confrm
O=C(COc1coc(CN2CCc3ccccc3C2)cc1=O)Nc1ccc(F)cc1,i,i,i,i,nt,nt
CCN(CC(=O)Nc1ccc(OC)cc1)C(=O)c1ccc2[nH]c3c(c2c1)CC(C)CC3 (stereo not given),i,i,i,i,nt,nt
Cc1ccc2sc(N(CCCN(C)C)C(=O)c3ccc(S(=O)(=O)N(C)C)cc3)nc2c1C,i,i,i,i,nt,nt
CCN(CC)c1ccc2nc3ccc(N)cc3[n+](-c3ccccc3)c2c1,35.6,i,i,i,i,i
COc1ccccc1/C=C\C(=O)NCC(=O)N/N=C(/C)c1cccc([N+](=O)[O-])c1,i,i,i,i,nt,nt
COc1ccc([C@H]2CC(=O)C=C(c3cccc(C(F)(F)F)c3)C2)cc1,i,i,i,i,nt,nt
CCCN(CC(=O)Nc1ccccc1C)C(=O)c1ccc(-c2ccc(C(C)=O)cc2)o1,42.6,i,i,i,i,i
COc1ccccc1-n1c(=S)[nH]c2c(sc(=S)n2-c2ccccc2)c1=O,i,i,i,i,nt,nt
COCCn1c(C)c(C)c2c(NCCc3ccccc3)ncnc21,i,i,i,i,nt,nt
COc1cc2nc(C3CCC3)nc(N3CCN(c4ccccn4)CC3)c2cc1OC,52.2,i,i,i,i,i
COC(=O)c1cc(S(=O)(=O)NCC2CCN(CCc3cccs3)CC2)cn1C,40.7,i,i,i,i,i
Cc1ccc(NC(=O)CNC(=O)COc2ccccc2)nc1,48.6,i,i,i,i,i
COc1cc(/C=C/C(=O)c2ccc(O)cc2)ccc1OCC#N,48.0,i,i,i,i,i
Cc1c(CCOC(=O)C23CC4CC(CC(C)(C4)C2)C3)sc[n+]1CC(=O)c1ccccc1,i,i,i,i,nt,nt
CC(C)(C)OC(=O)NCCc1nnc(SCC(N)=O)o1,48.8,i,i,i,i,i
COc1ccc(Cl)cc1NC(=O)Nc1cnccn1,40.6,i,i,i,i,i
O=C(Nc1ccc(Cl)cc1)C1CCCN(c2ncnc3c2nc2n3CCCCC2)C1 (stereo not given),i,i,i,i,nt,nt
COc1ccc(Cl)cc1C(=O)NNC(=O)COC(=O)CCN=C1NS(=O)(=O)c2ccccc21,71.3,i,i,i,i,i
CC(=O)N1CCc2cc(Br)cc(S(=O)(=O)N3CCN(c4ccccn4)CC3)c21,46.4,i,i,i,i,i
CCc1c(C)sc(NC(=O)C2CC(c3c(F)cccc3Cl)=NO2)c1C#N (stereo not given),33.0,i,i,i,i,i
COc1cc2nc(N(CCCN(C)C)C(=O)c3ccc(S(=O)(=O)N4CCc5ccccc5C4)cc3)sc2cc1OC,i,i,i,i,nt,nt
CC(=O)N(/N=C1/C(=O)Nc2ccccc21)c1ccccc1,i,i,i,i,nt,nt
Cc1ccc(S(=O)(=O)N(C)Cc2ccc(C(=O)NN=C(CC(C)C)CC(C)C)cc2)cc1,i,i,i,i,nt,nt
CC(OC(=O)Nc1ccccc1)C(=O)OC1CCCCC1 (stereo not given),i,i,i,i,nt,nt
CCC1(C)Cc2ccccc2-c2c1c(=O)n(-c1ccc(C)cc1)c1nnnn21 (stereo not given),39.9,i,i,i,i,i
SMILES,HTR5A inv ag,HTR5A ag,MOR-DOR ag,MOR-DOR inv ag-1,MOR-DOR inv ag-2,HTR5A inv confrm
Cn1nc(OCc2ccccc2)ccc1=O,i,i,i,i,nt,nt
CN(CC(=O)N(CCO)Cc1ccccc1)S(=O)(=O)c1ccc2c(c1)c(=O)n(C)c(=O)n2C,i,i,i,i,nt,nt
O=C(Nc1nnc(-c2ccccc2)o1)c1nc2ccccc2s1,40.7,i,i,i,i,i
Cc1ccsc1/C=C/c1ccc2cccc(O)c2n1,32.1,i,i,i,i,i
Cn1nc(OCCOc2ccccc2)ccc1=O,39.8,i,i,i,i,i
Oc1cccc2ccc(/C=C/c3ccccc3Br)nc12,61.8,i,i,i,i,51.3
Cc1ccc(Nc2cc(C)nn2-c2nc(C)cc(C)n2)cc1,i,i,i,i,nt,nt
COc1ccc(CC(=O)N(C)CC(=O)Nc2c(C)cccc2C)cc1S(=O)(=O)N1CCOCC1,27.7,i,i,i,80.6,i
COc1cccc(C(=O)N2CCN(Cc3ccc(OC)cc3OC)CC2)c1,i,i,i,i,nt,nt
COc1cccc(C(C(=O)NC(C)(C)C)N(C(=O)CCC(=O)Nc2cc(C)on2)C(C)(C)C)c1OC (stereo not given),91.0,i,i,i,i,i
Cn1cnc(S(=O)(=O)N2CCN(c3cccc(Cl)c3)CC2)c1,37.8,i,i,i,i,i
c1ccc(-c2nnc(N3CCN(c4ccccn4)CC3)c3ccccc23)cc1,i,i,i,i,nt,nt
O=C(COc1coc(CN2CCc3ccccc3C2)cc1=O)Nc1ccc(F)cc1F,63.1,i,i,i,i,i
CCOC(=O)C1(Cc2ccccc2)CCCN(Cc2ccncc2)C1 (stereo not given),i,i,i,i,nt,nt
Clc1cccc(CN2CCC3CC2c2cc(N4CCCCC4)ccc23)c1 (stereo not given),27.8,i,i,i,i,i
Cc1ccc(N(CC(=O)N=Nc2c(O)[nH]c3ccccc23)S(C)(=O)=O)c(C)c1,i,i,i,i,nt,nt
CC1CN(Cc2ccccc2Cl)CC(C)O1 (stereo not given),i,i,i,i,nt,nt
CCN(CC)c1ccc2nc3ccccc3[n+](CC)c2c1,34.0,i,i,i,i,i
Cc1ccc(Nc2ccc(C(=O)NC3CCCCC3)cn2)cc1,i,i,i,i,nt,nt
Cc1cc(C)c(S(=O)(=O)Nc2ncn[nH]2)c(C)c1,i,i,i,i,nt,nt
COC(=O)c1ccccc1-c1c2ccc(=N)cc-2oc2cc(N)ccc12,34.8,i,i,i,i,i
CCOc1cc(C(c2c(C)[nH][nH]c2=O)c2c(C)[nH][nH]c2=O)cc([N+](=O)[O-])c1O,28.7,i,i,i,41.7,i
Cc1oc2c(c(=O)c1C)C(=O)CC(c1ccccc1)C2 (stereo not given),i,i,i,i,nt,nt
CCc1ccc(OCC(=O)NC(NC(=S)Nc2ccc(Cl)cc2)C(Cl)(Cl)Cl)cc1 (stereo not given),i,i,i,i,nt,nt
Cc1cc(C)c(COc2ccc(/C=N/n3c(C)n[nH]c3=S)cc2)c(C)c1,36.8,i,i,i,i,i
SMILES,HTR5A inv ag,HTR5A ag,MOR-DOR ag,MOR-DOR inv ag-1,MOR-DOR inv ag-2,HTR5A inv confrm
O=C(COc1ccc(Br)cc1CO)Nc1ccc(S(=O)(=O)N2CCCCC2)cc1,i,i,i,i,nt,nt
CC1CCC(NC(=O)CSc2nncs2)CC1 (stereo not given),i,i,i,i,nt,nt
COc1cccc2sc(N(CCCN(C)C)C(=O)c3ccc(S(=O)(=O)N4CCc5ccccc5C4)cc3)nc12,i,i,i,i,nt,nt
CNc1c(C(=O)O)ccc2c1C(=O)c1ccccc1C2=O,36.2,i,i,i,i,i
O=C1/C(=C\c2ccc(O)c(O)c2)N=C2CCCCCN12,27.2,i,i,i,i,i
O=[N+]([O-])c1cc(/C=N/N/C(=N/c2ccccn2)c2ccccn2)ccc1O,24.4,i,i,i,i,i
COc1ccccc1C(C)NCC(=O)Nc1c(F)cccc1F (stereo not given),i,i,i,i,nt,nt

# Screens from PubChem.
